ST2 IL33 inh – inhibitors of human ST2 (IL1RL1) binding to IL-33, primary screen, biochemical, AlphaLISA | AID 1259354, 2018 | 78,000 tested, 2.3% active | inhibition, % for hits at 17 µM | AlphaLISA ST2-Fc/biotin-IL-33 interaction, 1 h; in the data active = inhibition above about 30%
Hits are given with their value; – = inactive. The full list was thinned out, with hits kept by preference.

SMILES	ST2 IL33 inh
CC(C)OCCCNC(=O)c1cc2cc3ccc(Cl)cc3nc2o1	–
COc1ccccc1/C=C/C1=NC(=C\c2ccccc2[N+](=O)[O-])/C(=O)O1	–
Nc1nnc(C(NC(=O)CCc2c[nH]c3ccccc23)c2ccccc2)s1 (centres undefined)	–
O=C(Cc1ccccc1)Nc1ccc(S(=O)(=O)N2CCCC2)cc1	–
CCCCC1CCC(C(=O)NN)CC1 (centres undefined)	–
CCn1c(C2CCNCC2)nn(CCCc2ccccc2)c1=O	–
CN1C[C@@H](NC(=O)NC2CCCCC2)C[C@H]1c1nc(-c2ccccc2)no1	82.0%
CNc1nc2c(C)cccn2c(=O)c1C=Nc1ccc(Cl)cc1	–
CCN1CCCC(C(=O)Nc2ccc(-c3cccc(OC)c3)cc2)C1 (centres undefined)	–
O=C(c1n[nH]c2c1CCC2)N1CCc2c(c(C(=O)N3CCOCC3)nn2CCCc2ccccc2)C1	–
O=C1C=CC(=NOS(=O)(=O)c2ccc(Cl)cc2)C=C1	48.0%

Screening data as filed in PubChem.
